Among the data in PubChem BioAssay are composite z-score and z-score values, retold here.

The structures appear in SMILES notation. Activity calls are given as the source filed them.

The subject of experiment [1] is PRMT1 (protein arginine N-methyltransferase 1). In words: small molecules binding arginine methyltransferase PRMT1 – biochemical, small-molecule microarray, 635 nm fluorescence, primary screen (AID 1088).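 Note: binding of Prmt1 protein to compounds spotted on small-molecule microarray slides.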 The note with it: higher = more signal.
Experiment [2] can be described thus: growth effects on S. cerevisiae YJM789 – YJM789 clinical isolate, OD600, 24 h, basal, primary screen (AID 1089).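 Note: growth of clinical yeast isolate S. cerevisiae YJM 789 seeded 1000 cells per well; test concentration not given here.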 The note with it: higher = more signal, called active from +8 up or from −8 down.
Experiment [3] is described as follows: S. pombe growth modifiers, basal conditions – strain 972, OD600, 24 h, no modulator, primary screen (AID 1090).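 Note: basal condition with compound alone and no growth modifier present; test concentration not given here.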 The note with it: S. pombe 972 growth, higher = more signal, called active from +8 up or from −8 down.
A short description of experiment [4]: budding yeast growth modifiers under rapamycin – strain BY4716, OD600, 96 h, primary screen (AID 1091). Note: test concentration not given here. As to conditions: S. cerevisiae BY4716 + rapamycin, higher = more signal, called active from +8 up or from −8 down.
Experiment [5] has as its target Torsin-1A-interacting protein 2 (Homo sapiens) (UniProt Q8NFQ8). The experiment is described as follows: small molecules binding lysate-expressed LULL1 – cell lysate, human LULL1 lysate, 635/667 nm fluorescence, primary screen (AID 1092).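 Note: probe is lysate of COS7 cells overexpressing human LULL1; score merges per-feature 667 nm fluorescence with signal-to-noise.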 The note with it: small-molecule microarray, hLULL1 lysate binding, 635 nm fluorescence; higher = more signal.
A short description of experiment [6]: optical density change of DRC41 E. coli – strain DRC41, OD650, 24 h, E. coli filamentation project, primary screen (AID 1093).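 Note: MC1000 strain lacking acrAB efflux and sulA so SOS filamentation is blocked; test concentration not given here.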 The note with it: E. coli DRC41 growth, higher = more signal, called active from +8 up or from −8 down.
Experiment [7] is described as follows: probe aLefty2 binding to arrayed compounds – biochemical, biotinylated probe, 635/667 nm fluorescence, primary screen (AID 1094).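 Note: score merges spot fluorescence near 667 nm with spot signal-to-noise ratio.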 As to conditions: small-molecule microarray, higher = more signal.
Experiment [8] deals with Noggin (protein binding on small-molecule microarray). In words: small molecules binding Noggin protein – biochemical, 635/667 nm fluorescence, primary screen (AID 1095).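 Note: score merges 667 nm feature fluorescence with signal to noise over triplicate slides.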 The note with it: 635 nm fluorescence, higher = more signal.
Experiment [9] deals with Neurogenic locus notch homolog protein 3 (Homo sapiens) (UniProt Q9UM47). In words: small molecules binding NOTCH3 protein – biochemical, 635/667 nm fluorescence, primary screen (AID 1096). The note with it: small-molecule microarray, 635 nm fluorescence, higher = more signal.
Neurogenic locus notch homolog protein 3 (Homo sapiens), sequence (Q9UM47 whole entry, looked up): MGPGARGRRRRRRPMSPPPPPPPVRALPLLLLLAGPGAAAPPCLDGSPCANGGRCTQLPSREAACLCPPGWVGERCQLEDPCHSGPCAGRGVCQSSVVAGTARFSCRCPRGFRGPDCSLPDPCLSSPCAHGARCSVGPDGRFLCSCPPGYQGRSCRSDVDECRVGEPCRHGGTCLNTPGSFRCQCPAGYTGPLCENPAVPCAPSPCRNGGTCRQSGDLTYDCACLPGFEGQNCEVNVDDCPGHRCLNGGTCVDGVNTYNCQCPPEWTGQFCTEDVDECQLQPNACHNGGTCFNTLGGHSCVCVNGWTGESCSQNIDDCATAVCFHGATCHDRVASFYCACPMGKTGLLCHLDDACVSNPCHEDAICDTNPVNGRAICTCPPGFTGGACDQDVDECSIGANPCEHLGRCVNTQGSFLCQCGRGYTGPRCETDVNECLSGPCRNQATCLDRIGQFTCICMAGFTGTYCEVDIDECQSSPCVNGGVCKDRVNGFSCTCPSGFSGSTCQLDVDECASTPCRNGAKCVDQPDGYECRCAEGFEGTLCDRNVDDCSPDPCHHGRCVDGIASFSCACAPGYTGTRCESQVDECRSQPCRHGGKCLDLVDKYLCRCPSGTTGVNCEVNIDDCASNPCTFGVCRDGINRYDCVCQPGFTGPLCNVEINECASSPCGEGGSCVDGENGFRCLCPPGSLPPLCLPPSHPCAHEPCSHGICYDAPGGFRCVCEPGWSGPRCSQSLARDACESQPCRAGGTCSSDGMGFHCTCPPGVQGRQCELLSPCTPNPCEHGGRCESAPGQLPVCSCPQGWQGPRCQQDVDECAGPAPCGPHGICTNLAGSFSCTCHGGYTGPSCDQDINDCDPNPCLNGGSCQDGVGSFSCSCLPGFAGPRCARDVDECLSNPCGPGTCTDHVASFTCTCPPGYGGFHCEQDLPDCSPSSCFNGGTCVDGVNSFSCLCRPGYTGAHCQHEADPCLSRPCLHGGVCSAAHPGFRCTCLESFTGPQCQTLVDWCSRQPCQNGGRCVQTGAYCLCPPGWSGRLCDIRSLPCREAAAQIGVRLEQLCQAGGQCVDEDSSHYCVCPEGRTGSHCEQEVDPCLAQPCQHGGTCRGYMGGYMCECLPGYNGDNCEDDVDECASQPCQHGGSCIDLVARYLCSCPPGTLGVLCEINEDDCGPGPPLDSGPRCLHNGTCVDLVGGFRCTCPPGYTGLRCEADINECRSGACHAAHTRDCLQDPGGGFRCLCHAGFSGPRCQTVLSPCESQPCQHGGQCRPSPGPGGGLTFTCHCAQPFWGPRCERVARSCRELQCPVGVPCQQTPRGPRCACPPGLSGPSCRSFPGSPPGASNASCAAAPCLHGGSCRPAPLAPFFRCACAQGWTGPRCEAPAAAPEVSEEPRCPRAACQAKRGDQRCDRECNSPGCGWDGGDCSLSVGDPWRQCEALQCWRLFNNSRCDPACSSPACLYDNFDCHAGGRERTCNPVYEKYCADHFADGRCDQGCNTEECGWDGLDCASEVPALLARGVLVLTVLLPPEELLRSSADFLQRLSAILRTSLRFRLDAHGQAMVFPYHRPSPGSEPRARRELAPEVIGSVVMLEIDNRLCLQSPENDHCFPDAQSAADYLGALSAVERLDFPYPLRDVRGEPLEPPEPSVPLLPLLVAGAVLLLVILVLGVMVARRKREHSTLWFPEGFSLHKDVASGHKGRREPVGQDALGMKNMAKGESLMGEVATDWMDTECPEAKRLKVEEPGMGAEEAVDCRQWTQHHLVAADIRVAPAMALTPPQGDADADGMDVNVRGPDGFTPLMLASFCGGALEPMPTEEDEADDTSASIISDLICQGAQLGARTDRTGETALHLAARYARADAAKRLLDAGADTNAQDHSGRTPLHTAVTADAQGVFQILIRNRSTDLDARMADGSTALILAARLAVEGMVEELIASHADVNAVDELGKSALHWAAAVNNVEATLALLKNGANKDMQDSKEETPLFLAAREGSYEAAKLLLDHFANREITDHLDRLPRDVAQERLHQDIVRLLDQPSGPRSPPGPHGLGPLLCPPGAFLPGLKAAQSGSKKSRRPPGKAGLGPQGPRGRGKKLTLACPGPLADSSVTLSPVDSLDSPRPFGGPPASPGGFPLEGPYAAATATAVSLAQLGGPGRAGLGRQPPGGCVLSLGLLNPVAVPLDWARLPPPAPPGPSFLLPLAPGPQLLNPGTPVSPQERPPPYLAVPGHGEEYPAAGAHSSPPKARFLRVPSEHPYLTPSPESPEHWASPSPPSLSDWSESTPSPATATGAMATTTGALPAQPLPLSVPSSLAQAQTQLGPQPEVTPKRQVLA
Experiment [10] is described as follows: probe aEGFR binding to arrayed compounds – biochemical, biotinylated probe, 635/667 nm fluorescence, primary screen (AID 1097).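 Note: probe is a biotinylated anti-EGFR antibody binding compounds printed on slides; score combines fluorescence near 667 nm and signal to noise of each spot.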 The note with it: small-molecule microarray, higher = more signal.

Torsin-1A-interacting protein 2 (Homo sapiens), sequence (Q8NFQ8 whole entry, looked up): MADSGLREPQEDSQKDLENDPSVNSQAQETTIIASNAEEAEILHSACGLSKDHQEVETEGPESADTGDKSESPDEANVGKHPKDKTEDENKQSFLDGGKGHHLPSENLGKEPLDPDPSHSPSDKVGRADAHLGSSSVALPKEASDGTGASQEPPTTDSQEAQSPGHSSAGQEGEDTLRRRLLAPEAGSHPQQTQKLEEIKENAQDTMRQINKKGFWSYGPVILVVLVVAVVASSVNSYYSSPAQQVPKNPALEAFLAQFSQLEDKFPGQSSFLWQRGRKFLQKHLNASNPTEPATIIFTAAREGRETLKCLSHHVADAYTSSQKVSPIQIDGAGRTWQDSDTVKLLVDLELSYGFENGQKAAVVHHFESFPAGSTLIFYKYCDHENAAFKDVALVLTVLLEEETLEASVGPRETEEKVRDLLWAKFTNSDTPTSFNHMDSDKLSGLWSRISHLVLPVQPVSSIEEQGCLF

Turning to `Cc1cc2c(nc1C)CCCN2CC(O)CN1CCN(C)CC1` (stereo not given), the composite z-score was 1.25 in experiment [1]; 0.9 in experiment [5]; -0.294 in experiment [7]; 0.578 in [8]; 0.915 in experiment [9]; -0.169 in experiment [10]. For the same molecule, the z-score in [2] is -0.525 (inactive); in [3], 0.277 (inactive); in experiment [4] it was -0.856 (inactive); in experiment [6], -0.384 (inactive).
As for `CC(=O)OC[C@H]1O[C@H](CCON=C(C)CCN2CCc3nc(-c4ccccc4)c(-c4ccccc4)cc3C2)C=C[C@@H]1OC(C)=O`, the composite z-score was 1.25 in experiment [1]; 1.26 in experiment [5]; -0.0258 in experiment [7]; 0.169 in experiment [8]; 0.0346 in experiment [9]; -0.0549 in experiment [10]. Also, the z-score was -1.92 (inactive) in experiment [2], -0.757 (inactive) in experiment [3], -4.46 (inactive) in experiment [4] and 0.901 (inactive) in experiment [6].
As for `O=C1[C@H]2[C@H]3[C@H](O)[C@H](O)CC(=NOCc4ccccc4)[C@H]3CC[C@H]2C(=O)N1C[C@@H]1CCCO1`, the composite z-score was -0.107 in [1]; 0.78 in experiment [5]; -0.238 in experiment [7]; 0.322 in experiment [8]; 0.48 in [9]; -0.123 in experiment [10]. Also, the z-score in [2] was -0.139 (inactive); in experiment [3], 0.531 (inactive); in experiment [4], -0.351 (inactive); in experiment [6] it was 0.0096 (inactive).
As to `COc1ccc(O[C@H]2C=C[C@@H](c3ccccc3)O[C@@H]2COC(=O)CCC(C)=NO[C@@H](C)c2cc(-c3c(C)cc(C)cc3C)no2)cc1`, the composite z-score was -0.225 in [1]; -0.687 in experiment [5]; -0.219 in experiment [7]; -0.916 in experiment [8]; -2.17 in experiment [9]; -0.214 in [10]. Besides, the z-score in [2] was -0.843 (inactive); in experiment [3] it was 1.09 (inactive); in experiment [4], -0.159 (inactive); in [6] it was -0.312 (inactive).
With `CN1C(=O)C2C=CC(C(O)c3ccc(Br)cc3)N(N(c3ccccc3)c3ccccc3)C2C1=O` (stereo not given), the composite z-score in experiment [1] was 0.289; in [5], 1.94; in experiment [7], 0.238; in experiment [8], -0.482; in [9], 0.585; in experiment [10], 0.146. Further, the z-score in [2] was 0.351 (inactive); in experiment [3] it was 1.27 (inactive); in [4], 2.27 (inactive); in [6], -1.24 (inactive).
`CCCCCCc1nc(CCCc2cc3c(c(CCCCCC)n2)[Si](C(C)C)(C(C)C)O[C@H]3c2ccccc2)cc2c1[Si](C(C)C)(C(C)C)O[C@H]2c1ccccc1`: the composite z-score in experiment [1] was 0.0913; in experiment [5] it was -0.769; in experiment [7], -0.233; in experiment [8], 0.522; in experiment [9] it was 0.279; in experiment [10], -0.11. In addition, the z-score in experiment [2] is -0.449 (inactive); in experiment [3], -0.643 (inactive); in [4], -0.146 (inactive); in experiment [6], -1.43 (inactive).
On to `CN1C(=O)C2C=CC(C(O)C(c3ccccc3)c3ccccc3)N(NC(=O)OC(C)(C)C)C2C1=O` (stereo not given), for which the composite z-score in experiment [1] was 1.42; in [5], 3.35; in experiment [7], 0.59; in experiment [8] it was -0.168; in experiment [9], 1.09; in [10], 0.311. The z-score was -1.79 (inactive) in [2], -4.38 (inactive) in experiment [3], -0.512 (inactive) in [4] and -0.805 (inactive) in experiment [6].
With `COc1ccc(O[C@H]2C=C[C@@H](c3ccccc3)O[C@@H]2CON=C[C@@H](C)[C@H](OCc2ccccc2)C(C)C)cc1`, the composite z-score is -0.28 in experiment [1]; -1.14 in experiment [5]; -0.235 in experiment [7]; -0.347 in experiment [8]; -1.27 in experiment [9]; -0.241 in experiment [10]. Also, the z-score is 0.706 (inactive) in experiment [2], -0.564 (inactive) in [3], 0.314 (inactive) in [4] and -0.349 (inactive) in experiment [6].
As for `C[C@H]1Cc2c(-c3ccccc3)nc3c(c2CO1)CN(CCOc1ccccc1)CC3`, the composite z-score in experiment [1] is 1.56; in [5] it was 2.3; in [7] it was -0.161; in experiment [8], 0.472; in experiment [9], 1.12; in experiment [10] it was -0.0114. Further, the z-score was -0.0387 (inactive) in experiment [2], -1.24 (inactive) in [3], -0.142 (inactive) in [4] and 1.91 (inactive) in experiment [6].
Consider `CN1C(=O)C2C(C1=O)C1C=C(CCCO)C2C(c2ccc(CN3CCCC3)cc2)N1C` (stereo not given), for which the composite z-score in [1] is -0.0446; in experiment [5], -0.0999; in experiment [7] it was -0.193; in experiment [8], -0.347; in experiment [9], -0.575; in [10], -0.133. In addition, the z-score was -0.363 (inactive) in experiment [2], 0.652 (inactive) in experiment [3], -0.14 (inactive) in experiment [4] and 0.145 (inactive) in experiment [6].
With `NC(=O)NCC#Cc1ccc2c(c1)[C@]1(C(=O)N2)[C@H](c2ccc(O)cc2)N2[C@H](c3ccccc3)[C@H](c3ccccc3)OC(=O)[C@H]2[C@@H]1C(=O)N1CCCCCCC1`, the composite z-score in experiment [1] is 1.53; in experiment [5], 1.55; in [7] it was 1.24; in experiment [8], 1.55; in experiment [9], 1.01; in experiment [10], 0.511. Further, the z-score in experiment [2] is 1 (inactive); in experiment [3], -0.447 (inactive); in [4], 1.24 (inactive); in experiment [6] it was 0.951 (inactive).
Consider `O=C1[C@H]2[C@H]3[C@H](O)[C@H](O)CC(=NOC[C@@H](O)COCc4ccco4)[C@@H]3CC[C@H]2C(=O)N1c1ccc(F)cc1F`, for which the composite z-score is 0.601 in experiment [1]; -1.34 in [5]; -0.223 in [7]; 1.01 in experiment [8]; 0.0986 in [9]; -0.0828 in [10]. The z-score in experiment [2] is -0.236 (inactive); in experiment [3] it was 0.0766 (inactive); in experiment [4], -1.25 (inactive); in experiment [6], 0.363 (inactive).
`Cc1ccc(S[C@]2(C(=O)NCC(F)(F)F)CC(=O)N(Cc3ccccc3Cl)[C@@H]2c2ccc(CO)cc2I)cc1`: the composite z-score in experiment [1] is 1.33; in experiment [5] it was 2.34; in experiment [7], -0.0998; in experiment [8] it was -1.07; in experiment [9] it was -0.573; in experiment [10], -0.284. Besides, the z-score in experiment [2] was 0.294 (inactive); in experiment [3], -3.18 (inactive); in experiment [4], 1.06 (inactive); in [6], 0.492 (inactive).
Consider `CCOC(=O)NN=C1C[C@@H](O)[C@@H](O)[C@@H]2[C@@H]3C(=O)N(C(C)(C)C)C(=O)[C@@H]3CC[C@@H]12`, for which the composite z-score in experiment [1] is -0.172; in [5], -0.786; in experiment [7] it was -0.0569; in [8] it was 0.261; in [9], -0.861; in experiment [10], 0.0021. Moreover, the z-score was -1.04 (inactive) in experiment [2], 0.213 (inactive) in experiment [3], -0.626 (inactive) in experiment [4] and 0.572 (inactive) in [6].
